# In all, about 330,000 compounds went through this assay and about 1,900 (0.58%) were called active. Inconclusive results (about 4%) are left out. Cut-off read from the data, not from the text of the source: inconclusive = inhibition above about 70% without an active follow-up result; inactive = below that. A selection follows. Entries with a potency or affinity are not part of this list.
# Experiment: M. tuberculosis growth inhibition, HTS (AID 449762);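 note: bacterial growth assessed after seven days of incubation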
# Settings: M. tuberculosis H37Rv growth inhibition, 7H9 media; at 25 µM; stronger effect = higher value
row,SMILES,inhibition
1,Cc1ccc(C(=O)C2CCOC(C)(C)C2)cc1 (stereo not drawn),-6.79% (inactive)
2,Cc1ccc(-c2csc(N3CCC[C@@H]3C(=O)NCCn3c(-c4ccncc4)nc4ccccc43)n2)cc1,58.4% (inactive)
3,Cc1ccc(-c2csc(NCCn3c(-c4ccncc4)nc4ccccc43)n2)cc1,-3.83% (inactive)
4,COc1cc2c(cc1OC)CN(C1CCC(C)CC1)CC2 (stereo not drawn),8.03% (inactive)
5,CC(C)N=C(NC#N)SCc1ccccc1F,-3.3% (inactive)
6,COc1ccc(CCNc2nc(C)nc3c2oc2ccccc23)cc1OC,2% (inactive)
7,CCNc1nc(C)nc2c1oc1ccccc12,2.03% (inactive)
8,COc1ccccc1NS(=O)(=O)c1cccc(C(=O)NN)c1,-5.02% (inactive)
9,COc1cc(NC(=O)Cc2ccc([N+](=O)[O-])cc2)c(C(=O)O)cc1OC,20.1% (inactive)
10,CN(C)c1ccc(C(=O)/C=C/c2cccnc2)cc1,-3.39% (inactive)
11,O=C(/C=C/c1cccnc1)c1ccccc1O,4.14% (inactive)
12,O=C(/C=C/c1cccnc1)c1ccc(O)cc1,2.21% (inactive)
13,COc1cc(C(=O)/C=C/c2cccnc2)ccc1O,52.2% (inactive)
14,Cc1ccc2nc(-c3ccc(NC(=O)CCS(=O)(=O)c4ccccc4)cc3)sc2c1,1.52% (inactive)
15,O=C(CN(Cc1ccco1)C(=O)CNS(=O)(=O)c1ccccc1)NCc1ccccc1,0.41% (inactive)
16,Cc1ccc(N2C(=O)C3C4C=CC(CNC(=S)Nc5ccc(Cl)cc5)(O4)C3C2=O)cc1 (stereo not drawn),0.99% (inactive)
17,Cc1ccc(NC(=O)Nc2ccc3c(c2)CCC3)c(C)c1,-10.3% (inactive)
18,Cc1ccc2[nH]c3nc(N/N=C/c4cccc(O)c4)nnc3c2c1,3.58% (inactive)
19,O=Nc1ccc(NOC(=O)c2ccccc2)cc1,14% (inactive)
20,Cc1ccc(C(=O)ONc2ccc(N=NC(=O)c3ccccc3O)cc2)cc1,2.47% (inactive)
21,CCCn1c(C)cc(C(=O)CN2C(=O)c3cccc(N)c3C2=O)c1C,-10% (inactive)

row,SMILES,inhibition
1,Oc1ccc(Cl)cc1N=Nc1ccccc1,-8.24% (inactive)
2,COc1ccc(-c2[nH]ncc2N=Nc2ccccc2)cc1,8.09% (inactive)
3,CCOC(=O)c1[nH]c2ccccc2c1NC(=O)c1ccc(Br)o1,-1.61% (inactive)
4,CN(C)c1ccc(/C=C/c2cccc[n+]2[O-])cc1,1.21% (inactive)
5,CN(C)c1ccc(/C=C/c2cc[n+](C)cc2)cc1,7.78% (inactive)
6,Cc1cc(C(=O)OCC(=O)Nc2cccc(F)c2)c(C)n1C1CC1,0.41% (inactive)
7,CCN(CC)CCn1c(SCC(=O)NCc2ccccc2)nc2c(sc3ccccc32)c1=O,6% (inactive)
8,CCN(CC)CCn1c(SCC(=O)Nc2ccc(F)cc2)nc2c(sc3ccccc32)c1=O,4.95% (inactive)
9,COCCn1c(-c2ccccc2)cc(C(=O)O)c1C,6.01% (inactive)
10,COc1ccc(CNC(=O)Nc2ccc(C)c(C)c2)cc1,-5.48% (inactive)
11,CC(=O)Nc1ccc(NC(=O)COc2ccc(Cl)cc2Cl)cc1,-0.58% (inactive)
12,CC(=O)NC(=S)Nc1ccc(NC(=O)COc2ccc(Cl)cc2Cl)cc1,0.45% (inactive)
13,COC(=O)c1ccc(NC(=O)Cn2nc(SC)n(N)c2=S)cc1,-4.09% (inactive)
14,Cn1nc([N+](=O)[O-])nc1Sc1ccc(Cl)cc1,0.18% (inactive)
15,Cc1ccc(Sc2nc([N+](=O)[O-])nn2C)cc1,6.48% (inactive)
16,CC(=O)Nc1ccc(CN2CCN(CCc3ccccc3)C(CCO)C2)cc1 (stereo not drawn),-3.1% (inactive)
17,CCCCS/C(N)=N/N=C/c1ccccc1O,1.14% (inactive)
18,Cc1ccc(O)c(C=Nc2cc(C)ccc2O)c1,-4.69% (inactive)
19,COc1ccc(CCNc2nc(-c3ccc(O)cc3)cs2)cc1OC,3.36% (inactive)
20,C=CCCC(=O)N1CCCC(C(=O)c2cccc(OC)c2)C1 (stereo not drawn),5.01% (inactive)
21,CN1CCN(CC(O)Cn2c3ccccc3c3ccccc32)CC1 (stereo not drawn),6.36% (inactive)

row,SMILES,inhibition
1,OC(CN1CCN(c2ccccc2)CC1)Cn1c2ccccc2c2ccccc21 (stereo not drawn),14.7% (inactive)
2,Cc1noc(C)c1COC(=O)c1ccc2c(c1)S(=O)(=O)c1ccccc1C2=O,-4.63% (inactive)
3,Brc1ccc2c(c1)C(c1cccs1)=NNC(c1cccnc1)=N2,1.73% (inactive)
4,NC(=O)CC(NC(=O)Cc1ccc(Br)cc1)c1ccc(N2CCN(c3ccccn3)CC2)c([N+](=O)[O-])c1 (stereo not drawn),2.89% (inactive)
5,C[C@H](CO)N1C[C@H](C)[C@@H](CN(C)S(C)(=O)=O)Oc2c(NC(=O)C3CC3)cccc2C1=O,1.46% (inactive)
6,CC(C)SC1=NC(C)(C)C=C(/C=C/c2ccc(Cl)cc2Cl)N1,23.8% (inactive)
7,CCSC1=NC(C)(C)C=C(/C=C/c2ccc(Cl)cc2Cl)N1,46.6% (inactive)
8,COc1ccc(C(=O)Nc2cccc([N+](=O)[O-])c2)cc1Br,-1.62% (inactive)
9,COc1nccc(-c2ccc(F)cc2)c1C#N,6.03% (inactive)
10,COc1ccc2[nH]c3c(Cl)ncnc3c2c1,-0.24% (inactive)
11,COc1ccc2c(c1)[nH]c1c(C)nccc12,34.6% (inactive)
12,COc1ccc(NC(C)C(=O)N/N=C/c2c(O)ccc3ccccc23)cc1 (stereo not drawn),-2.98% (inactive)
13,CN(C)S(=O)(=O)N1CCCN(S(=O)(=O)N(C)C)CC1,-7.77% (inactive)
14,Cc1ccc(NC(=O)Cc2ccc(Cl)cc2)cc1S(=O)(=O)N1CCCCCC1,-4.17% (inactive)
15,CCCCC(=O)Nc1ccc(C)c(S(=O)(=O)N2CCCCCC2)c1,-1.76% (inactive)
16,Cc1c(NC(=O)CC2NC(=O)NC2=O)c(=O)n(-c2ccccc2)n1C (stereo not drawn),4.59% (inactive)
17,Cc1ccc(NC(=O)CSc2nc(N)cc(=O)[nH]2)cc1S(=O)(=O)N1CCCCCC1,-1.26% (inactive)
18,Cc1ccc(S(=O)(=O)NNC(=O)c2ccc(O)cc2)cc1,9.92% (inactive)
19,Cc1ccc(C(=O)NNS(=O)(=O)c2ccccc2[N+](=O)[O-])cc1,4.03% (inactive)
20,C#CC[N+]1(C)C2CCC1CC(O)C2 (stereo not drawn),6.2% (inactive)
21,COC(=O)/C(=C\c1c(OC)cc(OC)cc1OC)C(=O)c1ccc2c(c1)OCO2,17% (inactive)

# Reference: PubChem BioAssay AID449762 (Southern Research Specialized Biocontainment Screening …, 2010)
